Screening data from PubChem BioAssay.
hNpr1 antagonist = Natriuretic polypeptide receptor (hNpr1) antagonism - Primary qHTS; Atrial natriuretic peptide receptor 1 (Homo sapiens), P16066; HEK293 hNpr1 GloSensor cGMP, ANP-stimulated luminescence; Potency, µM (series often up to 46.3 µM), for the others: at the highest dose activity change, negative = inhibition, hits mostly inhibitors; 76,000 compounds, 1.6% hits; calls by dose curve; note: % is set by controls: 0 for no effect and ±100 for the full control effect; nearly all actives have a fitted effect of over 60% in size
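Compound pre-incubated 30 min at room temperature on GloSensor-loaded HEK293 cells stably carrying hNpr1 and the pGS-40F cGMP biosensor. Stimulation uses hNppA at 0.1 nM final; luminescence is taken at baseline and 20 min post-agonist.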
NIH3T3 tox = Cytotoxic Profiling in NIH 3T3 Cell Line of Diverse Libraries Using Quantitative High-Throughput Screening; 94,000 compounds, 4.3% hits; Potency, µM (doses to about 96.7 µM), inactives show top-dose activity change, negative = cytotoxicity, actives largely listed as inhibitors; NIH 3T3 viability, CellTiter-Glo ATP luminescence, 48-72 h; note: % is set by controls: 0 for no effect and ±100 for the full control effect; nearly all actives have a fitted effect of over 55% in size
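NIH 3T3 cells at 400 cells/well received 23 nL of compound by pintool and were incubated 48 or 72 h at 37 °C. Viability was read as ATP-coupled CellTiter-Glo luminescence.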
GPT2 inhibitor = Primary qHTS assay for inhibitors of Glutamate pyruvate transaminase 2 (GPT2); Alanine aminotransferase 2 (Homo sapiens), Q8TD30; Recombinant GPT2, coupled pyruvate oxidase/HRP Amplex Red fluorescence; Potency, µM (doses to about 57.7 µM), for inactives: at the highest dose activity change, negative = inhibition, actives largely listed as inhibitors; 100,000 compounds, 0.25% hits; note: % is set by controls: 0 for no effect and ±100 for the full control effect; nearly all actives have a fitted effect of over 60% in size
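Recombinant GPT2 (10ng/uL) with 250uM a-KG and 2mM L-alanine, 30 min at room temperature, in HEPES pH 7.5 buffer. Pyruvate detected by pyruvate oxidase/HRP/Amplex Red fluorescence after 30 min in the dark; AOA (50uM) as positive control.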
FLuc inh-1 = Firefly luciferase inhibition profiling of diverse chemical library using quantitative high-throughput screening. Luciferin 4-monooxygenase (Photinus pyralis), P08659. purified P. pyralis luciferase, luminescence, biochemical. Potency, µM (top dose mostly 115 µM), usual class: inhibitors. 76,000 compounds, 2.5% hits. AID 1347043, 2019; note: % is set by controls: 0 for no effect and ±100 for the full control effect; nearly all actives have a fitted effect of over 65% in size
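Purified P. pyralis luciferase (10nM final) in 50mM Tris acetate pH 7.5, 10mM Mg acetate, 0.01% Tween-20, 0.05% BSA with 10uM D-luciferin and 10uM ATP. Compounds titrated qHTS. Luminescence imaged on CCD.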
HEK293 tox = Cytotoxic Profiling in HEK 293 Cell Line of Diverse Libraries Using Quantitative High-Throughput Screening; HEK 293 viability, ATP luminescence (CellTiter-Glo), 48-72 h; Potency, µM (titrated, usually from 115 µM), for the others: at the highest dose activity change, negative = cytotoxicity, hits mostly inhibitors; 94,000 compounds, 6.6% hits; AID 1345083, 2018; note: % is set by controls: 0 for no effect and ±100 for the full control effect; nearly all actives have a fitted effect of over 60% in size
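ATP-coupled CellTiter-Glo luminescence served as viability read-out, recorded 10 min after reagent addition at room temperature. HEK 293 cells, 250 cells/well, had been incubated with pintool-transferred compound for 48 or 72 hr at 37 degree Celsius.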
FLuc SDR -ATP = Firefly luciferase (FLuc-C-HiBiT) SDR gain of signal screen - without ATP; shares compounds with FLuc inh-1; Purified FLuc-C-HiBiT, Nano-Glo HiBiT luminescence, no ATP; Potency, µM (top dose mostly 32.7 µM), without a hit: at the top dose activation (signal gain), actives largely listed as activators; 1,300 compounds, 7.8% hits; note: nearly all actives have a fitted effect of over 55% in size
FLuc SDR ATP = Firefly luciferase (FLuc-C-HiBiT) SDR gain of signal screen - plus ATP; shares compounds with FLuc inh-1; purified FLuc-C-HiBiT + ATP, HiBiT complementation luminescence; Potency, µM (top dose mostly 32.7 µM), without a hit: top-dose activation (gain of signal), hits mostly activators; 1,300 compounds, 8.7% hits; AID 1963319, 2024;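 note: signal reports ligand binding via conformational change of the enzyme rather than luciferase catalysis; % of control where 0% means no effect; nearly all actives have a fitted effect of over 55% in size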
FLuc inh-2 = Firefly luciferase (FLuc-C-HiBiT) enzymatic inhibition screen - Functional assay; 1,300 compounds, 42% hits; Potency, µM (titrated, usually from 32.7 µM), inactives show top-dose activity change, negative = inhibition, usual class: inhibitors; AID 1963320, 2024; purified FLuc-C-HiBiT enzyme, luciferin luminescence; shares compounds with FLuc inh-1; note: % is set by controls: 0 for no effect and ±100 for the full control effect; nearly all actives have a fitted effect of over 70% in size
Active calls of the source: *; i = inactive; ? = inconclusive; / = no result shown; [ ] = dose if it differs, or a comment. Shown are actives, neighbours in structure and some others; about 10% of the full set was active somewhere. Unless noted, calls come from the whole dose curve; as a rule, active = well fitted curve in the direction sought with a large enough effect; inconclusive = small, poorly fitted or top-dose-only effect, or another doubt; inactive = no such curve, though single readings can be large; an effect the other way counts as inactive or inconclusive. Potency is the fitted concentration of half-maximal effect.

SMILES	hNpr1 antagonist	NIH3T3 tox	GPT2 inhibitor	FLuc inh-1	HEK293 tox	FLuc SDR -ATP	FLuc SDR ATP	FLuc inh-2
Cn1ncc2c(C(=O)N3CCCCC3)cc(-c3ccccc3C(F)(F)F)nc21	/	-38%	/	/	?	/	/	/
CCCCn1c(=O)c(C(=O)NCc2ccc(F)cc2)nc2cccnc21	/	?	i	/	?	/	/	/
O=C(Nc1nn(-c2cccc(F)c2)c2cccc(N3CCOCC3)c12)C1CCC1	?	?	-7%	7.9µM*	45µM*	?	11%	?
CN1C[C@@H](NC(=O)c2ccc(-c3ccccc3)cc2)C[C@H]1c1nc(-c2ccncc2)no1	?	?	2%[88.5 µM]	i	?	/	/	/
Cc1ccccc1-c1cccc(COc2cnc3c(ccn3CC(=O)O)c2)c1	/	/	/	/	/	9%[49.3 µM]	6%[49.3 µM]	?
Cc1ccc(CNC(=O)Nc2cccc(-c3ccc(N4CCOCC4)nn3)c2)cc1	-25%	?	i	1.3µM*	?	?	?	2.8µM*
COc1ccc(-n2nc(C)c([C@@H]3C=C[C@@H](NC(=O)NCc4ccccc4)C3)c2C)cc1	8.9µM*	?	i	1.1µM*	?	?	19%[49.3 µM]	6.4µM*
Cc1cccc(NC(=O)Nc2ccc(F)cc2)n1	/	/	/	/	/	18%	13%	?
O=C(Nc1c(C(=O)O)oc2ccccc12)c1ccc(C(F)(F)F)cc1	/	/	/	/	/	15%	9%	9.9µM*
Cc1ccc(-n2ncc3c(NC4CCCCC4)ncnc32)cc1C	/	/	/	/	/	27%	?	1.8µM*
CC1CCCN(c2ncnc3c2cnn3-c2ccc(Cl)cc2)C1 (stereo unspecified)	/	/	/	/	/	2.8µM*	0.25µM*	0.12µM*
O=C(COc1ccc(F)cc1)N1CC(Oc2ccc(-c3nc(-c4ccccc4)no3)cc2)C1	-3%	-15%	i	?	?	/	/	/
CC(C)Oc1ccc(C(=O)Nc2nnc3n2CCS3)cc1	/	/	/	/	/	28%	?	?
O=c1[nH]nc2n1CCCCC2	11%	-12%	i	i	-10%	13%	11%	-3%
Cc1ccc(Nc2ccnc(N3CCCC3C(=O)NCc3ccccc3)n2)cc1 (stereo unspecified)	/	?	i	/	?	/	/	/
